Our source for the Potency values is PubChem BioAssay (Tox21).

Activity calls are given as the source filed them. Where a call stands in place of a potency, no number is given. Calls follow the shape of the dose curve; as a rule, active = well fitted curve in the direction sought with a large enough effect in the repeat runs; inconclusive = weak or mixed curves; inactive = flat fitted curve, though single readings scatter.

A short description of the experiment: qHTS assay to test for compound auto fluorescence at 460 nm (blue) in HEK293 cells (AID 720678). As to conditions: blue autofluorescence 405/460 nm; series mostly up to 91.3 µM. Summed up: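 Intrinsic compound fluorescence is recorded in live HEK293 cultures after overnight incubation at 37C, 5% CO2, using excitation 405 nm and emission 460 nm. Values are referenced to triamterene.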
(Quantitative high-throughput screening tests each substance at several concentrations.)
In the case of `CC1(C)S[C@@H]2[C@H](NC(=O)[C@H](N)c3ccccc3)C(=O)N2[C@H]1C(=O)O`, the Potency entry is “inactive”.

As to `CN(C)CCOC(C)(c1ccccc1)c1ccccn1` (stereo not drawn), the Potency result is “inactive”.

As for `COc1ccc(OC(F)(F)F)cc1CN[C@H]1CCCN[C@H]1c1ccccc1`, the Potency entry is “inactive”.

As to `CCCCCCCCCCCCCCCC[N+](C)(C)Cc1ccccc1`, the Potency result is “inactive”.

Consider `Cc1cn([C@H]2C=C[C@@H](CO)O2)c(=O)[nH]c1=O`, for which the Potency result is “inactive”.

As to `Nc1ccc(O)c([N+](=O)[O-])c1`, the Potency entry was “inactive”.

As for `CC(O)(P(=O)(O)O)P(=O)(O)O`, the Potency entry was “inactive”.

Regarding `Cc1cc(C)nc(NS(=O)(=O)c2ccc(N)cc2)n1`, the Potency result was “inactive”.

Regarding `CN(C)C(=S)SC(=S)N(C)C`, the Potency entry was “inactive”.

With `NC1CCCCC1`, the Potency entry is “inactive”.

For `Nc1c(N=Nc2ccc(-c3ccc(N=Nc4cc(S(=O)(=O)O)c5ccccc5c4N)cc3)cc2)cc(S(=O)(=O)O)c2ccccc12`, the Potency result was “inactive”.

In the case of `CCCCOC(=O)c1ccc(O)cc1`, the Potency result is “inactive”.

On to `CC(C)C(=O)Nc1ccc([N+](=O)[O-])c(C(F)(F)F)c1`, for which the Potency entry was “inactive”.

As for `Nc1ccc([N+](=O)[O-])cc1O`, the Potency result was “inactive”.

In the case of `Cc1cccc(C)c1`, the Potency entry is “inactive”.

Consider `CN(C)CCOC(c1ccccc1)c1ccccc1`, for which the Potency entry was “inactive”.

On to `CN1CCc2cccc3c2[C@H]1Cc1ccc(O)c(O)c1-3`, for which the Potency entry was “inactive”.

As to `Nc1c2c(nc3ccccc13)CCCC2`, the Potency entry is “inactive”.

With `CCCCCCCCCCCC[N+](C)(C)Cc1ccccc1`, the Potency result was “inactive”.

`COc1ccc2c(c1)c(CC(=O)O)c(C)n2C(=O)c1ccc(Cl)cc1`: the Potency entry is “inactive”.

As to `Oc1ccccc1`, the Potency entry is “inactive”.

For `COc1cccc(O)c1O`, the Potency result was “inactive”.

On to `Nc1ccc(S(N)(=O)=O)cc1`, for which the Potency result was “inactive”.
